For 35 compounds, max response results are on record in PubChem BioAssay (NCATS).

Values joined by “and” are separate entries in the source; they are usually repeats but may differ in a detail not shown here. Equal entries are not always repeated. Results filed as inconclusive are left out. Active and inactive are the calls of the source. The call rests on the fitted dose curve; in most records, active means well fitted curve in the direction sought with a large enough effect; inconclusive means small, poorly fitted or top-dose-only effect, or another doubt; inactive means no such curve, though single readings can be large or run the other way.
On the % scale 0 is the no-effect control and ±100 the full control effect.

A short description of the assay: qHTS Assay for Identifying Gametocytocidal Compounds (AID 743244).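 Further: actives lower the fluorescent signal which means gametocytes are killed.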 The note with it: P. falciparum 3D7 stage III-V gametocytes, alamarBlue, 72 h; max response: active compounds read low. The method, boiled down:
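Stage III–V gametocytes of P. falciparum 3D7 were seeded at 20,000 cells/well onto pre-dispensed compounds. After 72 h, 37 °C, 5% CO2, alamarBlue was added for another 24 h.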
On to `C[C@@H]1C[C@H]2[C@@H]3C[C@H](F)C4=CC(=O)C=C[C@]4(C)[C@@]3(F)[C@@H](O)C[C@]2(C)[C@@]1(O)C(=O)CO`, for which the max response was 2.1% (inactive).
Next, `COc1ccc2[nH]c(S(=O)Cc3ncc(C)c(OC)c3C)nc2n1` (stereo not given): -2.18% (inactive).
`NS(=O)(=O)c1cc2c(cc1Cl)NC(CSCc1ccccc1)=NS2(=O)=O`: the max response was -8.8% (inactive).
Consider `Oc1ccc(C(O)CNCCCCCCNCC(O)c2ccc(O)c(O)c2)cc1O` (stereo not given), for which the max response is -5.82% (inactive).
To `COc1ccc(S(=O)(=O)Nc2nnc(CC(C)C)s2)cc1` belongs 7.52% (inactive) and 10.3% (inactive); to `Nc1ccc(S(=O)(=O)NC(=O)c2ccccc2)cc1`, 7.19% (inactive).
To `CCn1cc(C(=O)O)c(=O)c2cnc(N3CCNCC3)nc21` belongs 12.2% (inactive); to `O=c1cc[nH]c(=O)[nH]1`, 17% (inactive).
Turning to `c1ccc(CN(CC2=NCCN2)c2ccccc2)cc1`, the max response is -10.1% (inactive).
Next, `CCCCN1CCCC[C@H]1C(=O)Nc1c(C)cccc1C`: 12.1% (inactive); `OC[C@H]1O[C@@H](O[C@@H]2[C@@H](CO)O[C@](O)(CO)[C@H]2O)[C@H](O)[C@@H](O)[C@H]1O`: -3.99% (inactive).
Regarding `CC(C)(C)C(=O)NCCCC(=O)O`, the max response is 2.51% (inactive).
Take `Cc1cc(O)cc2c1O[C@](C)(CCC[C@H](C)CCC[C@H](C)CCCC(C)C)CC2`: the max response is -2.34% (inactive) and 0.0933% (inactive).
Next, `O=C(O)Cc1sc(-c2ccccc2)nc1-c1ccc(Cl)cc1`: -5.46% (inactive) and 46.6% (inactive) and 14.6% (inactive); `C[C@H](N)[C@H](O)c1cccc(O)c1`: 5.58% (inactive).
For the compound `C[C@H](NC(CCc1ccccc1)C(=O)O)C(=O)N1CCC[C@H]1C(=O)O` (stereo not given in full), the max response was 7.34% (inactive).
To `O=S(=O)(O)c1cc(I)c(O)c2ncccc12` belongs 5.64% (inactive); to `CC(COc1ccccc1)NC(C)C(O)c1ccc(O)cc1` (stereo not given), 25.2% (inactive); to `CC1(C)OC(=O)NC1=O`, 2.42% (inactive).
For `CC(=O)c1ccc2c(c1)N(CCCN(C)C)c1ccccc1S2`, the max response was -10.5% (inactive).
To `CC(=O)Oc1c(C)c(C)c2c(c1C)CC[C@@](C)(CCC[C@H](C)CCC[C@H](C)CCCC(C)C)O2` belongs -2.38% (inactive) and 13.2% (inactive) and -6.36% (inactive); to `C=CCn1c(=O)n([C@@H]2O[C@H](CO)[C@@H](O)[C@H]2O)c2nc(N)[nH]c(=O)c21`, 7.63% (inactive).
`CCC(=O)Nc1ccc(O)cc1`: the max response is 7.2% (inactive).
Next, `N[C@@H](CSCCCO)C(=O)O`: -2.32% (inactive); `C/C(=C(\CCOP(=O)(O)O)SC(=O)c1ccccc1)N(C=O)Cc1cnc(C)nc1N`: 7.95% (inactive).
Next, `O=c1[nH]cnc2c1ncn2[C@@H]1O[C@H](CO)[C@@H](O)[C@H]1O`: 5.28% (inactive); `CCOC(=O)[C@H](CCc1ccccc1)N[C@@H](C)C(=O)N1C(=O)N(C)C[C@H]1C(=O)O`: 6.96% (inactive); `Cn1c(=O)c2c(ncn2CC2OCCO2)n(C)c1=O`: 2.6% (inactive).
Regarding `CCOc1nc2cccc(C(=O)O)c2n1Cc1ccc(-c2ccccc2-c2nn[nH]n2)cc1`, the max response was 5.7% (inactive).
Next, `CC(C)(O)c1ccccc1CC[C@@H](SCC1(CC(=O)O)CC1)c1cccc(/C=C/c2ccc3ccc(Cl)cc3n2)c1`: -7.08% (inactive).
As to `NCC(=O)CCC(=O)O`, the max response was 0.855% (inactive).
Take `CS(=O)(=O)c1ccc([C@@H](O)[C@@H](CF)NC(=O)C(Cl)Cl)cc1`: the max response is 23.9% (inactive).
For `c1ccc2c(CC3=NCCN3)cccc2c1`, the max response was 1.75% (inactive) and 3.04% (inactive) and -11% (inactive).
Next, `CCCCc1ncc(/C=C(\Cc2cccs2)C(=O)O)n1Cc1ccc(C(=O)O)cc1`: -3.3% (inactive); `CN(C)CCN(Cc1ccccc1)c1ccccn1`: -8.07% (inactive).
